Counter-ions that a name gives are not always drawn. ± gives the standard deviation of the averaged measurements. In all, about 1,600 compounds were measured (“mitochondrial oxygen consumption rate normalised to cell number, Z score over the library”: median about 0.065, lowest 2% from about -2.2 on). The list comes from a sample in which the lowest values are over-represented; it also holds similar structures and randomly drawn compounds.
tested on: FaDu; assay: mitochondrial oxygen consumption rate normalised to cell number, Z score over the library; higher = higher oxygen consumption (negative = OCR reduction); settings: treatment time 24 h; assay medium: 5 mM galactose, 5 mM pyruvate, 4 mM glutamine; 10 µM
Experimental: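 Primary screen: FaDu cells were incubated 24 h with Pharmakon 1600 / TDI oncology set compounds at 2 or 10 uM. Mitochondrial-specific OCR (basal minus 2 uM antimycin A) was measured on a Seahorse XF96 in assay medium with 5 mM galactose, 5 mM pyruvate and 4 mM glutamine, then corrected for Hoechst cell number and expressed as a Z score […]. Compounds that cut cell number by >66% were excluded. Two repeats.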

Structure (SMILES)	mitochondrial oxygen consumption rate normalised
O.O.O.O.O=C([O-])CC(O)(CC(=O)[O-])C(=O)[O-].[Li+].[Li+].[Li+]	-0.228 ± 1.6
CC1(C)[C@H](C(=O)O)N2C(=O)C[C@H]2S1(=O)=O	0.32 ± 0.83
CCCCCCc1ccc(O)cc1O	0.48 ± 0.24
CCCCCCc1ccc(O)cc1O.Nc1c2ccccc2nc2ccccc12	-2.93 ± 0.2
Nc1c2c(nc3ccccc13)CCCC2	1.05 ± 0.93
O=C(O)c1cc(-c2ccccc2)nc2ccccc12	0.349 ± 0.05
Oc1c(Cl)cc(Cl)cc1Sc1cc(Cl)cc(Cl)c1O	6.804 ± 0.06
Oc1c(Cl)cc(Cl)c(Cl)c1Cc1c(O)c(Cl)cc(Cl)c1Cl	-6.031 ± 0.028
O=C(Nc1cc(Cl)cc(Cl)c1O)c1c(O)c(Cl)cc(Cl)c1Cl	1.06 ± 0.89
O=C(NCc1ccccc1)OCCO	1.42 ± 0.86
CCCCC(CC)COc1ccc(-c2nc(-c3ccc(OC)cc3)nc(-c3ccc(OCC(CC)CCCC)cc3O)n2)c(O)c1 (stereo not given)	0.282 ± 0.45
Cc1ccccc1OCC(O)CO (stereo not given)	-0.432 ± 0.61
O=C1C(O)=C(O)C(=O)C(O)=C1O	0.611 ± 0.72
Cc1oc(=O)oc1CN1CCN(c2cc3c(cc2F)c(=O)c(C(=O)O)c2n3C(C)S2)CC1 (stereo not given)	0.0314 ± 0.4
NC(=O)CCCCC1CCSS1 (stereo not given)	1.43 ± 0.3
CCN[C@@H]1C[C@H](N)[C@@H](O[C@H]2OC(CN)=CC[C@H]2N)[C@H](O)[C@H]1O[C@H]1OC[C@](C)(O)[C@H](NC)[C@H]1O	1.16 ± 0.38
O=C1/C(=C/c2cccs2)CCC/C1=C\c1cccs1	0.0645 ± 0.73
CC(C)n1c(/C=C/C(O)CC(O)CC(=O)O)c(-c2ccc(F)cc2)c2ccccc21 (stereo not given)	-1.03 ± 0.072
CC(=O)[C@@]1(O)CC[C@H]2[C@@H]3C=C(Cl)C4=CC(=O)[C@@H]5C[C@@H]5[C@]4(C)[C@H]3CC[C@@]21C	-0.129 ± 1.6
Cc1cc(/C=C/c2ccc3cc(N(C)C)ccc3[n+]2C)c(C)n1-c1ccccc1	-5.57 ± 0.19
COc1cc2/c(=N/c3ccc(Br)cc3F)nc[nH]c2cc1OCC1CCN(C)CC1 [vandetanib]	0.909 ± 1.7
CCN(CC)C(=O)c1cccnc1	-0.362 ± 0.74

Structure (SMILES)	mitochondrial oxygen consumption rate normalised
OCc1ccccc1O[C@@H]1O[C@H](CO)[C@@H](O)[C@H](O)[C@H]1O	0.956 ± 0.64
O=C(c1ccc(OCCN2CCCCC2)cc1)c1c(-c2ccc(O)cc2)sc2cc(O)ccc12	-0.0851 ± 0.4
O=C(c1ccc(OCCN2CCCCC2)cc1)c1c(-c2ccc(O)cc2)sc2cc(O)ccc12 [Raloxifene HCl]	-0.567 ± 1.1
COc1ccc(-n2nc(CCC(=O)N(C)O)cc2-c2ccc(Cl)cc2)cc1	-0.88 ± 0.44
FC(F)(Cl)C(F)(F)Cl	0.262 ± 0.59
CC12CCC(CC1=O)C2(C)C (stereo not given)	0.477 ± 0.051
C/C(=C\c1csc(C)n1)[C@@H]1C[C@@H]2O[C@]2(C)CCC[C@H](C)[C@H](O)[C@@H](C)C(=O)C(C)(C)[C@@H](O)CC(=O)N1 [Ixabepilone]	-0.637 ± 0.14
OC[C@H]1O[C@@H](O[C@@H]2[C@@H](CO)OC(O)(CO)[C@H]2O)[C@H](O)[C@@H](O)[C@H]1O (mixture of isomers)	1.09 ± 0.68
CN(C)CC(c1ccc(O)cc1)C1(O)CCCCC1 (stereo not given)	0.524 ± 0.65
S=C=Nc1ccc(N=C=S)cc1	0.759 ± 0.026
CC(=O)O[C@H]1C(=O)[C@@]2(C)[C@H]([C@H](OC(=O)c3ccccc3)[C@]3(O)C[C@H](OC(=O)[C@H](O)[C@@H](NC(=O)c4ccccc4)c4ccccc4)C(C)=C1C3(C)C)[C@]1(OC(C)=O)CO[C@@H]1C[C@@H]2O [Paclitaxel]	-0.326 ± 0.26
CC(=O)O[C@H]1C(=O)[C@@]2(C)[C@H]([C@H](OC(=O)c3ccccc3)[C@]3(O)C[C@H](OC(=O)[C@H](O)[C@@H](NC(=O)c4ccccc4)c4ccccc4)C(C)=C1C3(C)C)[C@]1(OC(C)=O)CO[C@@H]1C[C@@H]2O	0.221 ± 0.61
CCCCCC(C)N (stereo not given)	-0.846 ± 0.93
CC#CCn1c(N2CCC[C@@H](N)C2)nc2c1c(=O)n(Cc1nc(C)c3ccccc3n1)c(=O)n2C	0.0591 ± 0.1
CCCCC(=O)O[C@H]1CC[C@H]2[C@@H]3CCc4cc(O)ccc4[C@H]3CC[C@]12C	-0.519 ± 0.44
CCCCC(CC)COC(=O)CC(C(=O)OCC(CC)CCCC)S(=O)(=O)O (stereo not given)	0.149 ± 0.34
CCCCC(CC)CN=C(N)N=C(N)NCCCCCCNC(N)=NC(N)=NCC(CC)CCCC (stereo not given)	-4.17 ± 0.22
CC(=O)Nc1ccc(OC(=O)c2ccccc2O)cc1	-0.337 ± 0.25
CC(CCc1ccc(O)cc1)NCC(O)c1ccc(O)cc1 (stereo not given)	0.0984 ± 0.26
CNNCc1ccc(C(=O)NC(C)C)cc1 [Procarbazine HCl]	0.127 ± 0.26
CNNCc1ccc(C(=O)NC(C)C)cc1	0.342 ± 0.2
C[C@H]1C[C@H]2[C@@H]3CCC4=CC(=O)C=C[C@]4(C)[C@@]3(F)[C@@H](O)C[C@]2(C)[C@@]1(O)C(=O)COP(=O)(O)O	-0.398 ± 0.27

Structure (SMILES)	mitochondrial oxygen consumption rate normalised
CS(=O)(=O)OCCCCOS(C)(=O)=O [Busulfan]	0.391 ± 1.2
CS(=O)(=O)OCCCCOS(C)(=O)=O	0.716 ± 1.1
O=C(Nc1ccc([N+](=O)[O-])cc1Cl)c1cc(Cl)ccc1O	-5.97 ± 0.27
NC(=O)c1ccc([N+](=O)[O-])cc1Cl	0.965 ± 0.77
O=C(O)COCCN1CCN([C@H](c2ccccc2)c2ccc(Cl)cc2)CC1	-0.965 ± 0.4
COc1ccc2nc3cc(Cl)ccc3c(Nc3cc(CN4CCCC4)c(O)c(CN4CCCC4)c3)c2n1	-0.0207 ± 0.29
COc1cc2c(N3CCN(C(=O)Nc4ccc(OC(C)C)cc4)CC3)ncnc2cc1OCCCN1CCCCC1	0.241 ± 0.61
COc1ccc(OC)c(C(O)CNC(=O)CN)c1 (stereo not given)	0.934 ± 0.11
C[n+]1ccccc1/C=N/O	0.788 ± 0.1
Cc1ncc(C[n+]2csc(CCO)c2C)c(N)n1	1.53 ± 0.67
CC1(O)CCC(C(C)(C)O)CC1 (stereo not given)	0.228 ± 0.62
CO[C@@]12[C@H](COC(N)=O)C3=C(C(=O)C(C)=C(N)C3=O)N1C[C@@H]1N[C@@H]12	-2.77 ± 0.14
O=C(O)CCC(=O)OC[C@@H](NC(=O)C(Cl)Cl)[C@H](O)c1ccc([N+](=O)[O-])cc1	-1.19 ± 0.7
CC1CC(OC(=O)C(O)c2ccccc2)CC(C)(C)C1 (stereo not given)	0.62 ± 0.34
C[C@@H](c1ncncc1F)[C@](O)(Cn1cncn1)c1ccc(F)cc1F	-0.0277 ± 0.47
Cc1cc(N)c2ccccc2[n+]1CCCCCCCCCC[n+]1c(C)cc(N)c2ccccc21	-2.58 ± 0.47
O=C1NS(=O)(=O)c2ccccc21	0.156 ± 0.036
COC(=O)C(N)CS (stereo not given)	0.244 ± 0.32
CC(=O)CC(c1ccc([N+](=O)[O-])cc1)c1c(O)c2ccccc2oc1=O (stereo not given)	0.325 ± 0.51
CCOc1cc(NC(C)=O)ccc1C(=O)OC	-0.0275 ± 0.23
CO[C@H](C(=O)[C@@H](O)[C@@H](C)O)[C@@H]1Cc2cc3cc(O[C@H]4C[C@@H](O[C@@H]5C[C@@H](O)[C@H](O)[C@@H](C)O5)[C@H](O)[C@@H](C)O4)c(C)c(O)c3c(O)c2C(=O)[C@H]1O[C@H]1C[C@@H](O[C@@H]2C[C@@H](O)[C@@H](O[C@@H]3C[C@](C)(O)[C@H](O)[C@@H](C)O3)[C@@H](C)O2)[C@H](O)[C@@H](C)O1	-3.768 ± 0.0062
CC1CC2C3CCC4=CC(=O)C=CC4(C)C3(F)C(O)CC2(C)C1C(=O)CO (stereo not given)	0.242 ± 0.014

Structure (SMILES)	mitochondrial oxygen consumption rate normalised
CC(C)CCCC(C)NC(C)C (stereo not given)	0.505 ± 0.85
CNC(=O)c1c(I)c(NC(C)=O)c(I)c(C(=O)O)c1I	-0.0805 ± 0.4
CN1CCCN=C1/C=C/c1cccc(O)c1	0.441 ± 0.03
CCOc1ccc(S(=O)(=O)O)c2cccnc12	0.206 ± 0.45
CC(C)(C)CC(C)(C)c1cc(Cc2cc(C(C)(C)CC(C)(C)C)cc(-n3nc4ccccc4n3)c2O)c(O)c(-n2nc3ccccc3n2)c1	0.425 ± 0.54
O=C1c2ccccc2C(=O)C1c1ccccc1	-1.52 ± 0.92
NC[C@H]1O[C@H](O[C@H]2[C@H](O[C@@H]3O[C@H](CO)[C@@H](O)[C@H]3O)[C@@H](O)[C@H](N)C[C@@H]2N)[C@H](N)[C@@H](O)[C@@H]1O	0.994 ± 0.3
CCCCC(CC)COC(=O)C=Cc1ccc(OC)cc1 (stereo not given)	0.103 ± 0.58
CC(COc1ccccc1)NC(C)C(O)c1ccc(O)cc1 (stereo not given)	0.554 ± 0.81
CCCCCCCCNC(C)C(O)c1ccc(SC(C)C)cc1 (stereo not given)	-3.24 ± 0.087
CC(NCCc1ccc(O)cc1)C(O)c1ccc(O)cc1 (stereo not given)	-0.342 ± 0.3
CCCCC(CC)COC(=O)c1ccccc1O (stereo not given)	0.409 ± 0.072
C=CCOC(Cn1ccnc1)c1ccc(Cl)cc1Cl (stereo not given)	-0.834 ± 0.055
Clc1ccc(COC(Cn2ccnc2)c2ccc(Cl)cc2Cl)cc1 (stereo not given)	-2.19 ± 0.39
Clc1ccc(COC(Cn2ccnc2)c2ccc(Cl)cc2Cl)c(Cl)c1 (stereo not given)	-0.399 ± 0.35
NC(=O)[C@@H]1CCCN1C(=O)[C@H](Cc1c[nH]cn1)NC(=O)[C@@H]1CCC(=O)N1	-1.1 ± 0.47
CC(C)CC(N)=O	0.337 ± 0.48
O=C([O-])/C=C/C(=O)[O-].[Fe+2]	-0.129 ± 0.31
CC(=O)Oc1cccc(O)c1	0.689 ± 0.62
CC(O)C(=O)O.N (stereo not given)	0.0377 ± 0.64
Nc1ncn([C@H]2C[C@H](O)[C@@H](CO)O2)c(=O)n1 [Decitabine]	0.0464 ± 0.58
Nc1ncn([C@@H]2O[C@H](CO)[C@@H](O)[C@H]2O)c(=O)n1 [Azacitidine]	0.38 ± 0.39

Structure (SMILES)	mitochondrial oxygen consumption rate normalised
Nc1ccn([C@@H]2O[C@H](CO)[C@@H](O)[C@@H]2O)c(=O)n1 [Cytarabine;  Ara-C]	1.36 ± 0.84
Nc1ccn([C@@H]2O[C@H](CO)[C@@H](O)[C@@H]2O)c(=O)n1	0.901 ± 0.043
Nc1ncn([C@@H]2O[C@H](CO)[C@@H](O)[C@H]2O)c(=O)n1	-2.25 ± 0.072
S=c1[nH]cnc2nc[nH]c12	-1.7 ± 0.17
Nc1nc2[nH]cnc2c(=S)[nH]1 [Thioguanine]	0.0465 ± 0.27
Nc1nc2[nH]cnc2c(=S)[nH]1	-2.58 ± 0.18
CN1CCN(c2cc3c(cc2F)c(=O)c(C(=O)O)cn3-c2ccc(F)cc2)CC1	-0.0696 ± 0.52
CCCCCCCCCCCCCCCCOP(=O)([O-])OCC[N+](C)(C)C	-1.18 ± 0.45
CCC(=O)NCC[C@@H]1CCc2ccc3c(c21)CCO3	-0.125 ± 0.067
CCN(CC)CCNC(=O)c1c(C)[nH]c(/C=C2\C(=O)Nc3ccc(F)cc32)c1C [Sunitinib Malate]	-0.335 ± 0.17
CCCCCCCCCCOc1cc2c(O)c(C(=O)OCC)cnc2cc1OCC	-0.591 ± 0.88
Cc1cc2nc3ccc(N(C)C)cc3[s+]c2cc1N	-0.959 ± 0.51
CN(C)CCC=C1c2ccccc2COc2ccccc21	0.0965 ± 0.76
CC(=O)Oc1cc(C(C)C)c(OCCN(C)C)cc1C	-0.219 ± 0.18
O=C1CC[C@@H](C(=O)O)N1	0.186 ± 1.2
O=C1[C@H](CC[C@H](O)c2ccc(F)cc2)[C@@H](c2ccc(O)cc2)N1c1ccc(F)cc1	-0.13 ± 0.35
COc1ccc2cc3[n+](cc2c1OC)CCc1cc2c(cc1-3)OCO2	-5.87 ± 0.012
COc1ccc2c(c1OC)C(=O)O[C@@H]2[C@H]1c2c(cc3c(c2OC)OCO3)CCN1C	0.129 ± 0.48
CC[C@H]1OC(=O)[C@H](C)C(=O)[C@H](C)[C@@H](O[C@@H]2O[C@H](C)C[C@H](N(C)C)[C@H]2O)[C@](C)(OC)C[C@@H](C)C(=O)[C@H](C)[C@H]2N(CCCCn3cnc(-c4cccnc4)c3)C(=O)O[C@]12C	-0.0307 ± 0.49
NC(=O)NS(=O)(=O)c1ccc(N)cc1	0.826 ± 1.4
Cc1cc(-c2ccc(/N=N/c3ccc4c(S(=O)(=O)O)cc(S(=O)(=O)O)c(N)c4c3O)c(C)c2)ccc1/N=N/c1ccc2c(S(=O)(=O)O)cc(S(=O)(=O)O)c(N)c2c1O	1.24 ± 1
Cc1cc(=O)oc2cc(O)ccc12	0.758 ± 0.23
